Each structure is given as a SMILES string. The source made the active and inactive calls. Rule for the calls: active = hit-call score of the fitted dose curve at least 0.9, where 1 is the maximum; inactive = score below 0.9.

Sequence of human Serotonin Receptor 5-HT5A Agonism, HTR5A (gene 3361) (P47898 whole entry, looked up): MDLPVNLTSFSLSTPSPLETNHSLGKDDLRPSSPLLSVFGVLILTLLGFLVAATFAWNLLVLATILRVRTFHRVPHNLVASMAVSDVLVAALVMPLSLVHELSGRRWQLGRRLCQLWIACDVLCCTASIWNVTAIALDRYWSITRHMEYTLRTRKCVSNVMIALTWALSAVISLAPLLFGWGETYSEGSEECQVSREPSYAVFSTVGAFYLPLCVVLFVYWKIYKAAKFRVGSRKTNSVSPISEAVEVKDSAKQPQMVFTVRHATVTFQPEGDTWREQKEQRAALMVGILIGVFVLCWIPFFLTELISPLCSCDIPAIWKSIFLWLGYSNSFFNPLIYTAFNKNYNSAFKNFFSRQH

The target of the experiment is human Serotonin Receptor 5-HT5A Agonism, HTR5A (gene 3361) (UniProt P47898). The experiment is described as follows: ERF_FR_GPCR_hHTR5A: Eurofins (ERF) G Protein-Coupled Receptor (GPCR) Radioligand Binding LeadHunter Assay for human Serotonin Receptor 5-HT5A Agonism. The procedure:
ERF_FR_GPCR_hHTR5A is a biochemical, single-readout assay that uses extracted gene-proteins in a cell-free assay. Measurements were taken 2 hour after chemical dosing in a 96-well plate. See 5-HT5A Human Serotonin GPCR Binding (Agonist Radioligand) Assay, Cerep.ERF_FR_GPCR_hHTR5A is an assay component calculated from the ERF_FR_GPCR_hHTR5A assay. It is designed to measure radioligand binding using a type of binding reporter as detected by scintillation counting with radiometry technology.Data from the assay component ERF_FR_GPCR_hHTR5A was analyzed at the assay endpoint, ERF_FR_GPCR_hHTR5A, in the positive analysis fitting direction relative to DMSO as the negative control and baseline of activity. Using a type of binding reporter, gain-of-signal activity can be used to understand changes in binding as they relate to gene HTR5A. To generalize the intended target to other relatable targets, this assay endpoint is annotated to the gpcr intended target family, where the subfamily is serotonin.
Human cells are incubated for 120 minutes at 37 C with [3H]LSD ligand (1.5 nM) and serotonin as control inhibitor. Test Sample Requirements: Minimum for 1) Screen: 60 ul of 10 mM stock -OR- 1 mg (pre-weighed) for 10 uM final testing. 2) Dose Response: 90 ul of 10 mM stock -OR- 1 mg (pre-weighed) for a top concentration at 10 uM.
For `O=C(/C=C/c1ccc(O)cc1)CC(=O)/C=C/c1ccc(O)cc1`, the concentration at half-maximal activity (AC50) was 1.68 µM (active).

The values above are taken from PubChem BioAssay AID2284191 (EPA ToxCast).
